Measurements from PubChem BioAssay (NCI).
Compounds without any hit were thinned out: in the full panel of roughly 83,000, 20% have a hit.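 A percent growth of 40 corresponds to 60% growth inhibition; 0 means no net growth; -100 means all cells died. Active threshold: below 10.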 A number with no mark means an inactive call. Active and inactive are the calls of the source.

Key:
Assay in all cases: NCI-60 one-dose screen, 48 h (100 = growth as untreated, 0 = no growth, -100 = all killed)
Conditions in all cases: 10 µM unless noted
T-47D breast = test system: T-47D breast
BT-549 breast = test system: BT-549 breast
MDA-MB-435 melanoma = test system: MDA-MB-435 melanoma
SW-620 colon = test system: SW-620 colon
MCF7 breast = test system: MCF7 breast
HCT-116 colon = test system: HCT-116 colon
HCC-2998 colon = test system: HCC-2998 colon
KM12 colon = test system: KM12 colon

| SMILES | growth (T-47D breast) | growth (BT-549 breast) | growth (MDA-MB-435 melanoma) | growth (SW-620 colon) | growth (MCF7 breast) | growth (HCT-116 colon) | growth (HCC-2998 colon) | growth (KM12 colon) |
| --- | --- | --- | --- | --- | --- | --- | --- | --- |
| CCCCCCCCn1ccc2cc(NC(=O)Cn3cc(CN4CCCC4)nn3)ccc21 | 24.1% | 70.8% | -72.2% (active) | -54.8% (active) | 8.32% (active) | 37.7% | -54% (active) | 41.8% |
| COc1cc(Cn2ncc3ccc(NC(=O)c4cc5ccccc5oc4=N)cc32)cc(OC)c1OC | 39.6% | 43.6% | -16.1% (active) | 43.5% | 25% | 26.6% | 85% | 32.5% |
| COc1cc(CCC[P+](c2ccccc2)(c2ccccc2)c2ccccc2)cc2c1OCO2 | 11.5% | 23.3% | 3.36% (active) | 37.6% | 18.2% | 22.8% | 24.3% | 10.7% |
| CC(=O)[C@@H]1CC[C@]2(COS(=O)(=O)c3ccc(C)cc3)CC[C@]3(C)[C@H](CC[C@@H]4[C@@]5(C)CCCNC(C)(C)[C@@H]5CC[C@]43C)[C@@H]12 | 49.7% | 82.6% | 52.2% | 9.71% (active) | 58.2% | 32.8% | 26.6% | 52.3% |
| CCOC(=O)/C=C/c1cc2cc(-c3csc4ccccc34)ccc2[nH]1 | 55% | 69.6% | -10.4% (active) | 46.4% | 34.6% | 60.1% | 33.4% | 23.2% |
| O=Cc1ccc(O)c2ncccc12 | 22.8% | -1.72% (active) | 60.3% | 21.5% | 7.29% (active) | -7.5% (active) | 86.6% | 69.6% |
| COc1cc(/C=C/C(=O)N2CCN(C(=O)c3cc(OC)c(OC)c(OC)c3)CC2)ccc1OCCCN1C(=O)c2cccc3cccc(c23)C1=O | 61.9% | 108% | 95.6% | 100% | 90.4% | 81.4% | 99.7% | 79.6% |
| Cc1nc2c(c(N3CCCc4ccccc43)n1)CCC2 | 45.3% | -12.1% (active) | 1.15% (active) | 22.5% | 14.6% | -17% (active) | 18.3% | 0.58% (active) |
| CC/C=C\C[C@H](O)C/C=C1/C(=O)C=C[C@@H]1C/C=C\CCCCO | 21.6% | -8.67% (active) | -5.88% (active) | -12.4% (active) | 13.3% | -64.6% (active) | 6.24% (active) | -16.1% (active) |
| COc1cc(/C=N/Nc2ncc(-c3cc4cc5c(cc4o3)OCO5)s2)cc(OC)c1OC | 45.9% | 15.2% | 18.9% | 55.4% | 53.4% | 28.5% | 82.1% | 23.5% |
| Cc1cc(=O)[nH]c(N=Nc2c(O)[nH]c3ccccc23)n1 | 105% | 99.3% | 114% | 110% | 93.2% | 104% | 107% | 108% |
| CC(C)CC(NC(=O)CN(Cc1ccccc1)S(C)(=O)=O)C(=O)O (stereo unspecified) | 82% | 118% | 94.2% | 108% | 90.5% | 100% | 95% | 98.6% |
| COc1cc(/C=N/n2c(CN3CCOCC3)nc3ccccc3c2=O)cc(OC)c1OC | 94.4% | 103% | 102% | 106% | 99.4% | 94.5% | 104% | 101% |
| Cc1c(O)cc(-c2cnc(N/N=C\c3ccc(Cl)cc3)s2)c(O)c1C | -11.2% (active) | 67.3% | 97.5% | 107% | 71.1% | 94.6% | 111% | 86.5% |
| CNC(=O)NCC1OC(n2cnc3c(NC(=O)Nc4ccccc4)ncnc32)C(O[Si](C)(C)C(C)(C)C)C1CC(=O)N(C)OC (stereo unspecified) | -34% (active) | 25.5% | 7.75% (active) | 23.7% | 3.29% (active) | 16.8% | -13.4% (active) | 17.2% |
| COc1ccc2c(c1)CCCN2c1c2ccccc2nc2ccccc12 | 51.1% | 7.21% (active) | -17.9% (active) | 24.7% | 20.8% | 6.8% (active) | -9.75% (active) | 5.15% (active) |

| SMILES | growth (T-47D breast) | growth (BT-549 breast) | growth (MDA-MB-435 melanoma) | growth (SW-620 colon) | growth (MCF7 breast) | growth (HCT-116 colon) | growth (HCC-2998 colon) | growth (KM12 colon) |
| --- | --- | --- | --- | --- | --- | --- | --- | --- |
| Cc1ccc2c(c1)Sc1c(ccc3ccccc13)N2 | 47.2% | 81.2% | 81.6% | 73.7% | 56.5% | 29.1% | 67.6% | 55.1% |
| COc1ccc(-c2nc(SCCC(C)C)nc(N/N=C\c3cccc(Cl)c3)c2C#N)cc1 | 59.7% | 85.5% | 88.5% | 54.4% | 73.3% | 33.3% | 92.2% | 90.6% |
| COc1ccc(-c2nc(SC(C)C)nc(NNC(N)=S)c2C#N)cc1 | 51.6% | 77.2% | -46.4% (active) | 22.2% | 30.7% | 75.1% | 63.7% | 39.2% |
| Cc1cccc(Cc2cnc(NC(=O)c3ccc4nnsc4c3)s2)c1 | 57.8% | 105% | 82.7% | 80.5% | 95% | 87.7% | 87.5% | 77.9% |
| COc1ccc(-c2csc(C3=C(O)CN(CCCN4CCCC4=O)C3=N)n2)cc1OC | 86.5% | 100% | 116% | 103% | 109% | 88.7% | 98.3% | 104% |
| O=C(COc1ccc(/C=C2\Oc3ccccc3C2=O)cc1)c1ccc(Cl)cc1 | 98.5% | 121% | 90.7% | 115% | 95.3% | 88.5% | 97.4% | 98.5% |
| COc1ccc(NC(=O)CSc2nc(C)c(C(C)=O)n2-c2ccc([N+](=O)[O-])cc2)cc1 | 87.8% | 91.5% | 93.2% | 96.6% | 93.9% | 86.5% | 105% | 107% |
| O=C1/C(=C/c2ccccc2)CCc2nc3ccccc3c(/C=C/c3ccc(Cl)cc3)c21 | 54% | 104% | 95.6% | 103% | 51.8% | 57.7% | 93.5% | 91.4% |
| CC(=O)n1c(-c2ccc(Cl)cc2)nc2c(c1=O)C(c1ccc(Cl)cc1)c1sc3c(Cl)cccc3c1O2 (stereo unspecified) | -2.51% (active) | -7.92% (active) | -19.6% (active) | -11.1% (active) | 5.59% (active) | -45.9% (active) | -45.4% (active) | -17.4% (active) |
| COC(=O)c1c2c(c(C)[n+]([O-])c1C)C(=O)C(NCc1ccc(F)cc1)=CC2=O | 6.75% (active) | 52.4% | -72.9% (active) | 6.37% (active) | -0.8% (active) | 1.27% (active) | 25.7% | 19.9% |
| N[C@@H](CCCCNCC(=O)O)C(=O)O | 96.9% | 111% | 102% | 101% | 105% | 106% | 103% | 101% |
| Cc1c(C(=O)N[C@@H](Cc2ccccc2)C(=O)C(=O)NCCc2ccccc2)[nH]c2ccccc2c1=O | 101% | 124% | 101% | 105% | 92.3% | 106% | 100% | 103% |
| C=CCn1c(C)nc2cc(Nc3nc(Cl)nc4ccccc34)ccc21 | 81.5% | 94.8% | 93.3% | 102% | 94.6% | 91.5% | 101% | 95.2% |
| CC(C)(C)C(CCc1ccc(Cl)cc1)N1CCN(C2CCCCC2)CC1 (stereo unspecified) | 23.2% | 50% | 39.2% | 35% | 31.6% | 17.5% | 27% | 36.8% |
| O=C(CCc1nnc(CN(c2ccccc2)c2ccccc2)o1)c1nc2ccccc2[nH]1 | 74.4% | 84.8% | 94.3% | 103% | 76% | 73.6% | 90.3% | 99.8% |
| Cc1ccc(-c2cc(-c3ccccc3C)[nH]c(=O)c2C#N)s1 | 86.5% | 79.4% | 94.9% | 95.6% | 89% | 91.8% | 111% | 95.3% |
